A selection: hits, their analogues and other compounds. The true share with any hit is near 2.6%.
Exocytosis inh: lytic granule exocytosis inhibition; TALL-104 LAMP-1 surface exposure, flow cytometry; cells stimulated with thapsigargin and PMA; inhibition, % at 10 µM; 360,000 tested, 0.66% active; AID 651702;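 active means inhibition above about 55%, limit read from the data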
PRMT1 inh: PRMT1 (human) inhibition, primary screen | Q99873 | recombinant PRMT1, activity-based probe fluorescence polarization | inhibition, % at 2.79 µM | 370,000 tested, 1.3% active | AID 652257;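 active means inhibition above about 21% made by adding two undisclosed values, limit read from the data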
TLR9-MyD88 inh: TLR9-MyD88 interaction inhibition; CHO BLA complementation TLR9-MyD88, CCF4 FRET ratio; inhibition, % at 4.98 µM; 340,000 tested, 0.21% active; AID 504734;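 active means inhibition above the mean over all tested compounds plus 3 SD, cut at about 21% in these data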;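 further: 0% = DMSO only wells and 100% = clavulanate BLA inhibitor control wells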
NOD2 RIPK2 PPI: blocks binding of human NOD2 to RIPK2 | O43353 | AID 624267 | 360,000 tested, 0.38% active | inhibition, % at 4.98 µM | CHO BLA complementation NOD2-RIPK2, CCF4 ratio; in the data active means inhibition above about 21%;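 further: 0% = vehicle only and 100% = reference blocker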
TLR4-MyD88 BLA: blocks binding of human TLR4 to MyD88; O00206+Q99836; HeLa CL3-4 TLR4/MyD88 BLA complementation, FRET ratio; inhibition, % at 8.4 µM; 200,000 tested, 0.18% active; AID 861; in the data active means inhibition above about 25%;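 further: 0% = vehicle and 100% = reference inhibitor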
ABHD5-PLIN5 inh: blocks binding of human ABHD5 to perilipin-5 | Split G. princeps luciferase complementation, luminescence, 4 h | inhibition, % at 4 µM | 360,000 tested, 0.78% active | AID 602281;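 active means inhibition above the mean inhibition across every tested compound plus 3 SD, cut at about 22% in these data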;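 further: 0% = DMSO only wells and the 100% control is not disclosed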
Target sequence (Q00G26 whole entry, looked up): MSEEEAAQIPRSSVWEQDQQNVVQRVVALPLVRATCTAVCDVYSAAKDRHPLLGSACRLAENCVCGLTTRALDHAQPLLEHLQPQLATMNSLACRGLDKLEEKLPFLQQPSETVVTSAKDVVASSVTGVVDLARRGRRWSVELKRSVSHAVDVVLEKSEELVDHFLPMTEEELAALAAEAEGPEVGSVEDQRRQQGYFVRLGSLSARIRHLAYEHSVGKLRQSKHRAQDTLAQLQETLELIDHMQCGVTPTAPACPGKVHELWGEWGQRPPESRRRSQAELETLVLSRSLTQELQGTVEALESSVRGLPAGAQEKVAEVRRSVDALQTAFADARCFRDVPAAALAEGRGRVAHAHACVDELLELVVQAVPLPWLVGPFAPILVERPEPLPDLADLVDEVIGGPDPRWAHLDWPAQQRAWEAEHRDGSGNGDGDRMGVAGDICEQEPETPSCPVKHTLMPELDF
Target sequence (Q8WTS1 whole entry, looked up): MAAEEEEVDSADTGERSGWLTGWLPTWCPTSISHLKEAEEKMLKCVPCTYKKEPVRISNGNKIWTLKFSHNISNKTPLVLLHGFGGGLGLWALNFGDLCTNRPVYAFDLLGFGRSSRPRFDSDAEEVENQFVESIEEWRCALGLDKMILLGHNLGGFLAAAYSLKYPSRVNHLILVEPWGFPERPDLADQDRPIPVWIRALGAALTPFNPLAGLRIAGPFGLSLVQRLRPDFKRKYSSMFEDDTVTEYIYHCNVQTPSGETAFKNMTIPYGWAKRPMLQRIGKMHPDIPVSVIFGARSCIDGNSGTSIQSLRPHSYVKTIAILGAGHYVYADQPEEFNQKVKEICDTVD
Granule exo CP1: lytic granule exocytosis inhibition; shares compounds with Exocytosis inh; TALL-104 cells, LAMP-1 externalization, flow cytometry; stimulated with PMA plus thapsigargin; inhibition, % at 10 µM; 1,500 tested, 11% active; in the data active means inhibition above about 60%;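 further: 0% = stimulated vehicle wells and 100% = unstimulated wells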
* = called active by the depositor; . = no result shown.

SMILES	Exocytosis inh	PRMT1 inh	TLR9-MyD88 inh	NOD2 RIPK2 PPI	TLR4-MyD88 BLA	ABHD5-PLIN5 inh	Granule exo CP1
Cc1cc(C(=O)CN2C(=O)NC(C)(c3ccc(F)c(F)c3)C2=O)c(C)n1C1CC1 (stereo not given)	60.2*	2.0	-13.8	-2.7	.	-3.7	-14.5
COc1cccc(CNCCc2c[nH]c3ccccc23)c1OCc1ccccc1	64.7*	1.8	-2.2	-63.3	13.4	12.7	27.9
O=C(Cc1c[nH]c2ccccc12)Nc1ccc(Nc2ccncc2)cc1	.	0.2	.	.	.	.	.
COc1cccc(CN2C(=O)[C@H]3Cc4c([nH]c5ccccc45)C(C)(C)N3C2=O)c1	77.9*	-1.1	-5.5	-0.3	.	-3.8	-8.8
COc1ccc(CN2CCN(CCCCOc3ccc(Cl)cc3)CC2)c(OC)c1OC	76.1*	0.5	4.7	-2.7	-11.2	5.2	-10.0
CC(C)(C)c1ccc(-c2nnc(SCC(=O)c3ccc([N+](=O)[O-])cc3)n2-c2ccc(Cl)cc2)cc1	.	3.0	.	.	.	.	.
COc1cc(NC(=O)c2ccccc2OCc2ccccc2)cc(OC)c1OC	84.1*	9.1	6.2	0.5	.	3.1	-7.2
CCOC(=O)C(C(=O)OCC)C(C(=O)OCC)N1CCOCC1 (stereo not given)	87.5*	2.5	5.8	-2.0	-13.7	0.5	13.9
O=S(=O)(Nc1cccc(S(=O)(=O)N2CCCCCC2)c1)c1ccccc1	73.8*	0.8	0.3	-1.3	3.1	-7.8	-4.8
Cc1ccc(OCc2ccc(-c3ccccc3)cc2)c([N+](=O)[O-])n1	88.1*	6.6	6.1	-13.6	.	1.1	-3.4
Cc1cccc(-c2nnc(SCC(=O)Nc3cccc4ccccc34)n2Cc2ccco2)c1	.	4.3	.	.	.	.	.
CCCN(CCC)C1=CC(=[N+]2CCCC2)CC(C)(C)C1	1.0	0.4	-9.1	-8.7	8.0	-0.8	.
COC(=O)[C@@H]1C[C@@]2(O)[C@H](O)[C@H](O)[C@H](O)C[C@H]2N1Cc1cccc2ccccc12	69.9*	-2.2	0.8	-10.9	.	-0.3	-4.3
COc1ccc(OC)c(NC(=O)c2cc(-c3cc(Cl)ccc3O)n[nH]2)c1	89.6*	-3.7	-1.9	4.7	3.2	2.2	57.6
CCn1c(=O)c2c3c(sc2n2c(SCc4ccc(F)cc4)nnc12)CCCC3	56.3*	10.0	0.2	-1.4	.	3.6	-2.3
CCc1nc2sc(C(C)=O)c(N)c2c2c1CCCC2	63.8*	1.6	.	-3.0	.	-7.4	-11.2
CCN1CCN(C2=C(NS(=O)(=O)c3ccccc3)C(=O)c3ccccc3C2=O)CC1	-0.3	6.9	0.4	-7.6	.	13.3	.
C/C=C/c1ccc(OCCn2nnc3ccccc32)c(OC)c1	-0.3	3.4	-1.1	12.8	.	6.3	.
O=C(O)c1ccc(N/N=C/c2cn(Cc3ccc(F)cc3)c3ccccc23)cc1	1.4	18.2	0.5	-0.5	.	-0.9	.
COc1ccc(C2NC(=S)NC3=C2CCCC3=C2SCCS2)cc1 (stereo not given)	1.2	8.0	-1.1	-2.0	-3.0	-12.8	.
Cc1ccc(S(=O)(=O)c2nc(-c3ccco3)oc2SCC(=O)NCC2CCCO2)cc1 (stereo not given)	89.4*	-1.5	-8.9	1.9	3.5	8.3	-9.9
O=C(NCc1ccccc1)[C@H]1CCCN1C(=O)[C@H]1CCCN1C(=O)c1cccs1	.	0.4	.	.	.	.	.
COc1ccccc1N1CCN(CC(=O)NCC2CCCO2)CC1 (stereo not given)	58.2*	2.3	1.4	-6.4	9.2	4.7	-13.3
COC(=O)CNC(c1ccccc1)c1cc(Br)ccc1NC(=O)CNC(=O)OCc1ccccc1 (stereo not given)	-0.5	.	-2.0	5.7	1.6	-3.2	.
CC(C)(C)c1ccc(NC(=O)COC(=O)c2ccc3ncsc3c2)cc1	-0.6	5.7	2.0	-1.3	.	-7.0	.
SMILES	Exocytosis inh	PRMT1 inh	TLR9-MyD88 inh	NOD2 RIPK2 PPI	TLR4-MyD88 BLA	ABHD5-PLIN5 inh	Granule exo CP1
Cn1c(Cc2ccccc2)nnc1SCC(=O)NC1CCCC1	6.5	-0.6	-2.5	-4.5	.	2.6	.
Cc1cc(C)nc(Nc2nc(-c3ccccc3)cs2)n1	76.5*	-1.2	-0.4	7.8	.	9.4	-5.7
CCOC(=O)C1=C[C@@H](C(C)(C)C)N(S(=O)(=O)c2ccc([N+](=O)[O-])cc2)[C@H]1c1ccccc1Cl	.	1.1	.	.	.	.	.
CCc1ccccc1NC(=O)CNC(=O)c1cc(C2CC2)nc2c1cnn2C(C)C	-0.3	1.8	-7.1	-8.1	.	1.8	.
C=CCN1C(=O)c2n[nH]c(C)c2C1c1ccc(C)cc1 (stereo not given)	.	-3.5	.	.	.	.	.
O=C(NCc1ccc(F)cc1)c1cc(C2CCCCN2C(=O)OCCF)on1 (stereo not given)	-6.9	-4.8	.	5.6	.	-5.3	.
CCOC(=O)c1cccc(NC(=O)/C=C/c2cccc([N+](=O)[O-])c2)c1	4.3	-1.4	-5.7	-0.8	-16.2	4.3	.
COCCn1c(SC(C)C(=O)NCC2CCCO2)nc2sc3c(c2c1=O)CCC3 (stereo not given)	59.4*	-0.3	3.2	-10.0	.	4.3	-12.8
CC(C)CCN(C)[C@H]1C[C@H]2c3[nH]c4ccccc4c3CCN2C[C@H]1[C@H](C)O	.	-0.1	.	.	.	.	.
Cc1nnc(SCC2=C(C(=O)O)N3C(=O)[C@@H](NC(=O)Cn4cnnn4)[C@H]3SC2)s1	-1.0	15.9	-12.2	-9.6	-9.1	-12.3	.
CCCCOc1ccc(S(=O)(=O)N2CCN(c3ccc(N4CCN(CC)CC4)nn3)CC2)cc1	-5.1	-0.7	-7.8	3.6	.	-4.5	.
CCOC(=O)[C@@H]1[C@H]2COc3ccccc3[C@@H]2N2C(=O)N(c3ccc(Cl)cc3)C(=O)[C@@]12C	116.0*	0.5	-2.6	1.2	.	-4.0	-13.4
CCOC(=O)C1c2cccc(O)c2CCN1C(C)=O (stereo not given)	113.9*	-4.3	-1.9	-4.0	.	1.6	-13.4
C#CCNC(=O)C1=C[C@@H](c2coc3ccccc3c2=O)C[C@@H](OCc2ccc(CO)cc2)O1	87.7*	-4.4	-2.7	-3.5	14.3	2.6	-4.6
COc1ccccc1N(C(=O)c1snc(C(N)=O)c1N)C(C(=O)NCc1ccccc1)c1ccc(C)o1 (stereo not given)	73.1*	-4.0	-8.7	-2.3	.	7.7	-5.7
CC1(C)CC(C(CCN(Cc2ccccc2)C(=O)c2ccco2)c2ccc(F)cc2)CCO1 (stereo not given)	0.0	2.8	-6.0	4.2	-14.8	1.5	.
Cc1cc(Br)ccc1OCc1nnc(-c2ccccc2)o1	73.4*	3.9	.	-8.1	.	-3.6	-4.7
Fc1ccc(-c2cc(-c3nnc4sc(-c5ccco5)nn34)[nH]n2)cc1	.	-4.4	.	.	.	.	.
COCCN(Cc1ccc(C)cc1)C(=O)[C@H]1O[C@@H](n2cnc(C(N)=O)n2)[C@H](O)[C@@H]1O	.	4.5	.	.	.	.	.
COc1ccc(C(C)=O)cc1CN(c1ccccc1OC)S(=O)(=O)c1cccs1	91.9*	-1.0	-2.1	0.1	.	0.3	-5.7
Cc1ccc(C(C)C)c(OCCNCc2ccccc2)c1	83.2*	-2.9	-3.9	6.5	.	-7.2	-11.6
CCOc1cccc(-c2nnc3n2N=C(c2cc(OC)ccc2OC)CS3)c1	75.1*	-0.5	0.5	-9.7	-12.4	3.1	7.1
O=C(CSc1nnc(COc2ccccc2)o1)Nc1ccc(F)cc1	-3.5	-1.8	-0.9	-11.5	.	7.2	.

Source: PubChem (several laboratories)
